Compounds without any hit were thinned out: in the full panel of roughly 83,000, 20% have a hit.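 A percent growth of 40 corresponds to 60% growth inhibition; 0 means no net growth; -100 means all cells died. Active threshold: below 10.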 Calls of active or inactive are those of the source.
Key:
Assay in all cases: NCI-60 one-dose screen, 48 h (100 = growth as untreated, 0 = no growth, -100 = all killed)
Settings in all cases: 10 µM unless noted
DU-145 prostate = system: DU-145 prostate
K-562 leukemia = system: K-562 leukemia
MALME-3M melanoma = system: MALME-3M melanoma
MDA-MB-231 breast = system: MDA-MB-231 breast
RXF 393 renal = system: RXF 393 renal
SF-268 CNS = system: SF-268 CNS
SF-295 CNS = system: SF-295 CNS
SF-539 CNS = system: SF-539 CNS
UACC-257 melanoma = system: UACC-257 melanoma
M14 melanoma = system: M14 melanoma
HCT-15 colon = system: HCT-15 colon
HT29 colon = system: HT29 colon
SNB-75 CNS = system: SNB-75 CNS
SNB-19 CNS = system: SNB-19 CNS
U251 CNS = system: U251 CNS
PC-3 prostate = system: PC-3 prostate
SK-MEL-5 melanoma = system: SK-MEL-5 melanoma
UACC-62 melanoma = system: UACC-62 melanoma
LOX IMVI melanoma = system: LOX IMVI melanoma
SK-MEL-28 melanoma = system: SK-MEL-28 melanoma

Measured: growth

COc1cccc(CNc2c3ccccc3nc3ccccc23)c1
active: K-562 leukemia 6.57%
inactive: DU-145 prostate 53.3% | MALME-3M melanoma 44% | MDA-MB-231 breast 49.9% | RXF 393 renal 13.8% | SF-268 CNS 71.2% | SF-295 CNS 36% | SF-539 CNS 19.4% | UACC-257 melanoma 55% | M14 melanoma 35.2% | HCT-15 colon 24.4% | HT29 colon 18.7% | SNB-75 CNS 56.9% | SNB-19 CNS 36% | U251 CNS 38.7% | PC-3 prostate 38.9% | SK-MEL-5 melanoma 57.6% | UACC-62 melanoma 63.5% | LOX IMVI melanoma 19.8% | SK-MEL-28 melanoma 81.2%

CCNc1nc(O)c(/C=C2\C=Nc3ncccc32)s1
inactive: K-562 leukemia 26.3% | MDA-MB-231 breast 10.7% | HCT-15 colon 16%
active: DU-145 prostate 9.93% | MALME-3M melanoma -6.17% | RXF 393 renal -39.3% | SF-268 CNS -5.81% | SF-295 CNS 4.95% | SF-539 CNS -64.2% | UACC-257 melanoma -15.9% | M14 melanoma 0.692% | HT29 colon 4.26% | SNB-75 CNS -71.8% | SNB-19 CNS 9.99% | U251 CNS -9.45% | PC-3 prostate 2.3% | SK-MEL-5 melanoma 9.15% | UACC-62 melanoma -16% | LOX IMVI melanoma 1.75% | SK-MEL-28 melanoma -17.2%

FC(F)(F)c1ccc(Cn2cc(CSc3nc4ccccc4s3)nn2)cc1
inactive: DU-145 prostate 108% | K-562 leukemia 97.1% | MALME-3M melanoma 111% | MDA-MB-231 breast 99% | RXF 393 renal 104% | SF-268 CNS 101% | SF-295 CNS 95.8% | SF-539 CNS 106% | UACC-257 melanoma 87% | M14 melanoma 100% | HCT-15 colon 101% | HT29 colon 94.4% | SNB-75 CNS 94% | SNB-19 CNS 101% | U251 CNS 96.3% | PC-3 prostate 95.7% | SK-MEL-5 melanoma 105% | UACC-62 melanoma 87.3% | LOX IMVI melanoma 110% | SK-MEL-28 melanoma 105%

CCOC(=O)C#Cc1c(C(=O)OCC)nnn1Cc1ccc(C(F)(F)F)cc1
inactive: DU-145 prostate 60.5% | MALME-3M melanoma 74.4% | MDA-MB-231 breast 88.1% | SF-268 CNS 86.6% | SF-295 CNS 94.8% | SF-539 CNS 43.3% | UACC-257 melanoma 74.2% | M14 melanoma 30.5% | SNB-75 CNS 62.3% | SNB-19 CNS 85.5% | U251 CNS 93.7% | PC-3 prostate 64.5% | SK-MEL-5 melanoma 95.2% | UACC-62 melanoma 80% | SK-MEL-28 melanoma 89.7%
active: K-562 leukemia 3.87% | RXF 393 renal -7.11% | HCT-15 colon -16.9% | HT29 colon 5.09% | LOX IMVI melanoma -68.3%

CC1(C)N=C(N)N=C(N)N1c1ccc(CCCCc2ccccc2)c(Cl)c1
active: SF-539 CNS -3.79% | UACC-257 melanoma 3.22% | HT29 colon -11.2% | U251 CNS 3.58% | PC-3 prostate 6.3% | SK-MEL-5 melanoma -76.1% | UACC-62 melanoma 8.84% | LOX IMVI melanoma 8.69%
inactive: DU-145 prostate 27% | K-562 leukemia 18% | MALME-3M melanoma 52.2% | MDA-MB-231 breast 42.5% | RXF 393 renal 30.6% | SF-268 CNS 19.6% | SF-295 CNS 29.6% | M14 melanoma 33.5% | HCT-15 colon 20.5% | SNB-75 CNS 18.3% | SNB-19 CNS 21.4% | SK-MEL-28 melanoma 25.2%

CN(C)c1ccc(-c2nc(-c3ccccc3)c(-c3ccccc3)[nH]2)cc1
inactive: DU-145 prostate 102% | K-562 leukemia 65.7% | MALME-3M melanoma 107% | MDA-MB-231 breast 95.3% | RXF 393 renal 104% | SF-268 CNS 112% | SF-295 CNS 88.6% | SF-539 CNS 102% | UACC-257 melanoma 110% | M14 melanoma 82.7% | HCT-15 colon 77.5% | HT29 colon 58.9% | SNB-75 CNS 106% | SNB-19 CNS 106% | U251 CNS 103% | PC-3 prostate 76.9% | SK-MEL-5 melanoma 100% | UACC-62 melanoma 97.7% | LOX IMVI melanoma 88.7% | SK-MEL-28 melanoma 103%

CCc1ccc(CCC(=O)Nc2ncc(Cc3cc(Cl)ccc3Cl)s2)o1
inactive: DU-145 prostate 18.5% | MALME-3M melanoma 43.5% | MDA-MB-231 breast 28.6% | SF-268 CNS 60.9% | UACC-257 melanoma 69.9% | HCT-15 colon 13% | SNB-19 CNS 21% | U251 CNS 21.7% | PC-3 prostate 23.8% | SK-MEL-5 melanoma 25.2% | UACC-62 melanoma 18.7% | LOX IMVI melanoma 30.2% | SK-MEL-28 melanoma 55.9%
active: K-562 leukemia 9.71% | RXF 393 renal -32.5% | SF-295 CNS 6.84% | SF-539 CNS -6.72% | M14 melanoma 6.6% | HT29 colon 2.01% | SNB-75 CNS -12.1%

Cc1ncc(C(=O)Nc2ccc(CN3CCN(C)CC3)c(C(F)(F)F)c2)cc1C#Cc1cnc(N)c2ncccc12
active: K-562 leukemia -59.5% | MALME-3M melanoma -79% | MDA-MB-231 breast -78.9% | RXF 393 renal -18.9% | M14 melanoma -79.9% | HT29 colon -13.8% | PC-3 prostate 5.19% | SK-MEL-5 melanoma -59.3% | UACC-62 melanoma 7.13% | LOX IMVI melanoma -3.58% | SK-MEL-28 melanoma -77.4%
inactive: DU-145 prostate 34% | SF-268 CNS 29.8% | SF-295 CNS 48.8% | SF-539 CNS 29.8% | UACC-257 melanoma 30.6% | HCT-15 colon 20% | SNB-75 CNS 50.9% | SNB-19 CNS 81% | U251 CNS 45.7%

CCN1C(=O)N(CC)C2C1NN=c1s/c(=C3\C(=O)N(CC(C)C)c4ccccc43)c(=O)n12 (stereo not given)
inactive: DU-145 prostate 10.4% | K-562 leukemia 10.5% | MALME-3M melanoma 59.6% | MDA-MB-231 breast 12.3% | RXF 393 renal 21.9% | SF-268 CNS 54.9% | UACC-257 melanoma 65.5% | M14 melanoma 18.8% | HCT-15 colon 12.5% | SNB-75 CNS 14.9% | SNB-19 CNS 28% | U251 CNS 12.1% | PC-3 prostate 27.7% | SK-MEL-5 melanoma 14.9% | UACC-62 melanoma 27.7% | LOX IMVI melanoma 24.7% | SK-MEL-28 melanoma 51%
active: SF-295 CNS 6.8% | SF-539 CNS -23.5% | HT29 colon 2.25%

C/C=C(\C)C(=O)N[C@H]1C(O)C[C@]2(C)C3CC[C@@]4(C)C(CC[C@@H]4C(C)N(C)C)C3CCC2C1O (stereo not given in full)
active: K-562 leukemia 0.455% | SF-539 CNS 7.02% | M14 melanoma -14.1% | HCT-15 colon -28.6% | HT29 colon 1.91% | SK-MEL-5 melanoma -41.3% | LOX IMVI melanoma -26.3% | SK-MEL-28 melanoma -7.39%
inactive: DU-145 prostate 74.6% | MALME-3M melanoma 17.1% | MDA-MB-231 breast 65.2% | RXF 393 renal 81% | SF-268 CNS 13.6% | SF-295 CNS 105% | UACC-257 melanoma 14.6% | SNB-75 CNS 74.5% | SNB-19 CNS 104% | U251 CNS 52.3% | PC-3 prostate 45.5% | UACC-62 melanoma 62.3%

Cc1cc(Nc2ccc(C(=O)N3CCCC3)cc2)nc(NCCCNc2ccnc3cc(Cl)ccc23)n1
active: LOX IMVI melanoma -67.1%
inactive: DU-145 prostate 91.5% | K-562 leukemia 33.9% | MALME-3M melanoma 54.8% | MDA-MB-231 breast 48.3% | RXF 393 renal 101% | SF-268 CNS 67.8% | SF-295 CNS 103% | SF-539 CNS 65% | UACC-257 melanoma 105% | M14 melanoma 82.5% | HCT-15 colon 102% | HT29 colon 68.9% | SNB-75 CNS 91.2% | SNB-19 CNS 84.1% | U251 CNS 53.5% | PC-3 prostate 93.3% | SK-MEL-5 melanoma 92.3% | UACC-62 melanoma 86.8% | SK-MEL-28 melanoma 92.1%

COc1cccc(C(=O)NNc2nc(Cl)nc(Cl)n2)c1
inactive: DU-145 prostate 105% | K-562 leukemia 96.7% | MALME-3M melanoma 100% | MDA-MB-231 breast 104% | RXF 393 renal 109% | SF-268 CNS 103% | SF-295 CNS 101% | SF-539 CNS 100% | UACC-257 melanoma 102% | M14 melanoma 102% | HCT-15 colon 98.2% | HT29 colon 98.8% | SNB-75 CNS 87.4% | SNB-19 CNS 93% | U251 CNS 99.2% | PC-3 prostate 97.4% | SK-MEL-5 melanoma 96.1% | UACC-62 melanoma 101% | LOX IMVI melanoma 97% | SK-MEL-28 melanoma 105%

Cc1cccc(Oc2ccc(Nc3ncnc4ccc(NC(=O)CN5CCN(C)CC5)cc34)cc2Cl)c1
inactive: DU-145 prostate 33.2% | SF-268 CNS 42% | SF-295 CNS 63.9% | SNB-75 CNS 80.8% | SNB-19 CNS 28.4% | PC-3 prostate 33.1%
active: K-562 leukemia -6.17% | MALME-3M melanoma -72.6% | MDA-MB-231 breast -47.2% | RXF 393 renal -65.6% | SF-539 CNS -77.1% | UACC-257 melanoma -66.4% | M14 melanoma -72.7% | HCT-15 colon 5.82% | HT29 colon -30.1% | U251 CNS 9.58% | SK-MEL-5 melanoma -76.7% | UACC-62 melanoma -27.4% | LOX IMVI melanoma -94.2% | SK-MEL-28 melanoma -84.6%

O=C(N/N=C\c1ccccc1S(=O)(=O)O)N/N=C/c1ccccc1S(=O)(=O)O
inactive: DU-145 prostate 106% | K-562 leukemia 97.9% | MALME-3M melanoma 105% | MDA-MB-231 breast 102% | RXF 393 renal 112% | SF-268 CNS 102% | SF-295 CNS 101% | SF-539 CNS 111% | UACC-257 melanoma 93.2% | M14 melanoma 102% | HCT-15 colon 104% | HT29 colon 105% | SNB-75 CNS 95.5% | SNB-19 CNS 99.8% | U251 CNS 99.9% | PC-3 prostate 96.3% | SK-MEL-5 melanoma 106% | UACC-62 melanoma 98.1% | LOX IMVI melanoma 102% | SK-MEL-28 melanoma 101%

COc1ccc(-c2nc3c(N)c(CO)cnc3s2)cc1
inactive: DU-145 prostate 86.6% | K-562 leukemia 97.2% | MALME-3M melanoma 101% | MDA-MB-231 breast 94.4% | RXF 393 renal 74.7% | SF-268 CNS 76.2% | SF-295 CNS 93.1% | SF-539 CNS 89.7% | UACC-257 melanoma 110% | M14 melanoma 99.4% | HCT-15 colon 93.8% | HT29 colon 97.7% | SNB-75 CNS 82.9% | SNB-19 CNS 97.2% | U251 CNS 88.6% | PC-3 prostate 91.8% | SK-MEL-5 melanoma 82.7% | UACC-62 melanoma 92.7% | LOX IMVI melanoma 81.9% | SK-MEL-28 melanoma 98.5%

Reference: PubChem BioAssay (NCI)
